The panel holds about 83,000 compounds, 20% with a hit somewhere; the sample as a whole holds those more often.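 96-well plates, one dose, 48 hours. Percent growth reported; active if below 10.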 A number with no mark means an inactive call. Activity calls are given as the source filed them.
These molecules were tested on MDA-MB-468 breast (assay: NCI-60 one-dose screen, 48 h (100 = growth as untreated, 0 = no growth, -100 = all killed)). Details: 10 µM unless noted.
`O=C(/C=C/c1cc(CN2CCOCC2)c(O)c2ncccc12)c1cc(CN2CCOCC2)c(O)c2ncccc12` was tested, and the growth was 4.37% (active). `c1ccc(Sc2ncnc3ccccc23)cc1` gave a growth of 50.3%. With `COc1cc(CNS(=O)(=O)c2ccc(C)cc2)ccc1OCc1cn(-c2ccccc2)nn1` the growth was 70.7%. In the case of `COc1ccc(-c2nnc(SCC(=O)Nc3ccc(C(=O)/C=C/c4ccc(OC)c(OC)c4)cc3)o2)cc1`, the growth is reported as 88.7%. Molecule `Cc1c(C(N)=O)sc2c1c(=O)n(Cc1ccccc1)c1nnc(Nc3ccccc3)n21` has a growth of 108%. `O=C(Nc1ccc(-c2ccc3c(c2)NC(=O)/C3=C\c2ccc[nH]2)cc1)NC1CC1` was tested, and the growth was -4.36% (active). `COC(=O)C(C)NS(=O)(=O)/N=C1\NC(=O)NC1=C(Cl)Cl` (stereo not given) gave a growth of 91.4%. `O=C1COCCN1c1ccc(Nc2nc(Cl)nc(OCc3cn(Cc4ccccc4)nn3)n2)cc1` gave a growth of 62.1%. Molecule `Cc1sc2c(c1C)c(=O)nc1c(-c3nc(-c4ccccc4)cs3)n[nH]n12` has a growth of 116%. Molecule `NNc1ncccn1` has a growth of 102%. For `COc1ccc(-c2nnc(/N=C3/C(=O)Nc4ccc(Br)cc43)o2)cc1`, the growth was 90.7%. In the case of `COc1cc2oc(-c3cccc(C(=O)Nc4ccc(C#N)cc4)c3)cc(=O)c2c(O)c1OC`, the growth is reported as 77.3%. `O=Cc1c[nH]c2ccc(NC(=O)OCc3ccccc3)cc12` showed a growth of 109%. With `O=C(Cn1cc(COc2ncnc3c2cnn3-c2ccccc2)nn1)Nc1ccccn1` the growth was 97.7%. `CCOC(=O)c1cc(C(=O)c2cc(OC)c(OC)c(OC)c2)n2ccc(-c3cc[n+](CC(=O)c4cc(OC)c(OC)c(OC)c4)cc3)cc12` showed a growth of 43.2%. Work on `CN(C)CCCN1c2ccccc2CCc2ccccc21` yielded a growth of 39.6%. `FC(F)(F)c1[nH]ncc1-c1nc2c(N3CCCCC3)cc3[nH]ncc3c2c2c1CCCC2` was tested, and the growth was -25.6% (active). `CCCCNC(=O)CC1=C(C)/C(=C/c2[nH]c(-c3ccc[nH]3)cc2OC)N=C1C` showed a growth of 37.9%. `COc1cc(Cn2cc(F)c(=O)[nH]c2=O)cc(OC)c1` gave a growth of 106% [50 µM]. `COc1cccc(-c2nc3occn3c2-c2ccnc(NCCCNS(=O)(=O)c3cccc(F)c3)n2)c1` showed a growth of 65.4%. For `COc1cccc(C(=O)NCCNc2cc(-c3cn(-c4ccccc4)nc3-c3cccc(OC)c3)ccn2)c1`, the growth was 48.9%. `O=C(Nc1cccc2c(O)c(N=Nc3ccc(S(=O)(=O)Nc4nccs4)cc3)cc(N=Nc3ccc(S(=O)(=O)Nc4nccs4)cc3)c12)C(Cl)Cl` was tested, and the growth was 7.35% (active). `CN(C)CC(C)(CN(C)C)C(=O)/C=C/c1c(Cl)cccc1Cl` was tested, and the growth was -82.6% (active). `CC(C)(C)n1cc(-c2ccnc(NCCNS(=O)(=O)c3ccc(C(F)(F)F)cc3)c2)c(-c2cccc(O)c2)n1` gave a growth of 36.8%. Work on `COc1ccc(/C=C2/C(=O)N=C3N2NC(c2ccccc2)=CN3c2ccccc2)cc1` yielded a growth of 88.9%. In the case of `Cn1ncc(CC(=O)O)c1-n1nnc2cc(Cl)ccc2c1=O`, the growth is reported as 89.5%. With `COc1cc2c3c(n(CCCN4CCCCC4)c(=O)c2cc1OC)-c1cc2c(cc1C3=O)OCO2` the growth was -84% (active). For `CC1COCC(C)N1C1=C(Cl)C(=O)c2ccccc2C1=O` (stereo not given), the growth was -92% (active). `NC(N)=NCCCCCNc1noc(Cc2c[nH]c3cc(Br)ccc23)n1` was tested, and the growth was 1.76% (active). `CCCCCCCCCCCCCCCCOc1ccc(C)cc1` was tested, and the growth was 106%. `CC(C)(C)OC(=O)N1CCc2c(sc3ncnc(N/N=C/c4ccc(Br)cc4)c23)C1` showed a growth of 24.9%. `COc1cccc(-c2nn(-c3ccccc3)cc2-c2ccnc(N3CCOCC3)c2)c1` showed a growth of 69.2%. In the case of `CCOC(=O)N1C/C(=C/c2ccc(F)cc2)C(=O)/C(=C/c2ccc(F)cc2)C1`, the growth is reported as -55.6% (active). In the case of `COc1ccc(/C(C)=C(\c2ccc(OCCN3CCCCCC3)cc2)c2ccc(OC(=O)C3CCCCC3)cc2)cc1`, the growth is reported as -74.5% (active). In the case of `O=C(CCl)Nc1ccc2c(c1)C(=O)c1ccccc1C2=O`, the growth is reported as -19.1% (active). `S=c1[nH]cccc1-c1nnc2n1Nc1nc3ccccc3cc1CS2` showed a growth of 102%. `C=C1CC[C@@H]2[C@](C)(COC(C)=O)[C@H](OC(C)=O)CC[C@@]2(C)[C@@H]1CC(Nc1ccc(S(=O)(=O)NC(C)=O)cc1)C1=CCOC1=O` (stereo not given in full) was tested, and the growth was -53.9% (active). `NC(=O)c1ccc[n+](CC(=O)N2CCN(c3cc4c(cc3F)c(=O)c(C(=O)O)cn4C3CC3)CC2)c1` was tested, and the growth was 87.2%. With `C=CC(=O)NCc1ccc(Nc2nccc(-c3ccc(N4CCCC4)c(C#N)c3)n2)cc1` the growth was 15.7%. With `COc1cc2oc(-c3cccc(C(=O)Nc4ccc(Cl)cc4)c3)cc(=O)c2c(O)c1OC` the growth was 43.7%.

— PubChem BioAssay (NCI)
